ChEMBL document CHEMBL1961873, “Compounds: GSK PKIS; Assays: Nanosyn kinase panel” (2012)

Experiments:
[1] = molecular target: Calcium/calmodulin-dependent protein kinase type II subunit alpha (Homo sapiens) (UniProt Q9UQM7); settings: at 1 µM;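 also: reported value is a mean percent inhibition of CAMK2A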
[2] = molecular target: Calcium/calmodulin-dependent protein kinase type II subunit delta (Homo sapiens) (UniProt Q13557); settings: at 0.1 µM
[3] = molecular target: Calcium/calmodulin-dependent protein kinase type II subunit delta (Homo sapiens) (UniProt Q13557); settings: at 1 µM
[4] = molecular target: T1, Calcium/calmodulin-dependent protein kinase type IV (Homo sapiens) (UniProt Q16566); settings: at 0.1 µM
T1 sequence (whole entry): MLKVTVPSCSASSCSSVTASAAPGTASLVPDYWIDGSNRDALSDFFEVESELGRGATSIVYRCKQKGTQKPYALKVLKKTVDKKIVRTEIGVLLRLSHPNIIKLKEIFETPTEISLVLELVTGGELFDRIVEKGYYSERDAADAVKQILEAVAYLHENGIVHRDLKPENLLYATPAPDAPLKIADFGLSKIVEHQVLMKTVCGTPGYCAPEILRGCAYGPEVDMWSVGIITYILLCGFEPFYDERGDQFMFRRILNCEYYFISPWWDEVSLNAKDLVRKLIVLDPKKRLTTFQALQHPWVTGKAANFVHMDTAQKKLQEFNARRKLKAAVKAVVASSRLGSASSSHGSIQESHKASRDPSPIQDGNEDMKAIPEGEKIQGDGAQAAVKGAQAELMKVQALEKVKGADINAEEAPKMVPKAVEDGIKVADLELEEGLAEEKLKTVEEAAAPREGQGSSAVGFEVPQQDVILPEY

[5] = molecular target: T1, Calcium/calmodulin-dependent protein kinase type IV (Homo sapiens); settings: at 1 µM
[6] = molecular target: T2, Serine/threonine-protein kinase Chk1 (Homo sapiens) (UniProt O14757); settings: at 0.1 µM
T2 sequence (whole entry): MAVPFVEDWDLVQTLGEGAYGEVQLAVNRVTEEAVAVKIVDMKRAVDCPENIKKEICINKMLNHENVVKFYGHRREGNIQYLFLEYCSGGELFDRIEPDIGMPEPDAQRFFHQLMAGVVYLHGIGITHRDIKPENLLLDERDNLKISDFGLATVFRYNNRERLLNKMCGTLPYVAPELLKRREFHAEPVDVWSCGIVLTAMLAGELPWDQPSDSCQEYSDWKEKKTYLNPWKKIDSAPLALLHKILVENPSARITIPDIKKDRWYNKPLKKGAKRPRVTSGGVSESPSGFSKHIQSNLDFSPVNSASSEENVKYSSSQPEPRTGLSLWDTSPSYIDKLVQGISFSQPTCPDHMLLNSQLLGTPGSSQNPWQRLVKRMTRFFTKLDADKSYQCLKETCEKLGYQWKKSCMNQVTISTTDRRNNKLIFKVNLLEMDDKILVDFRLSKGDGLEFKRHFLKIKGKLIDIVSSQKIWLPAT

[7] = molecular target: T2, Serine/threonine-protein kinase Chk1 (Homo sapiens); settings: at 1 µM
[8] = molecular target: Serine/threonine-protein kinase Chk2 (Homo sapiens) (UniProt O96017); settings: at 0.1 µM
Sequence of Serine/threonine-protein kinase Chk2 (Homo sapiens) (O96017 whole entry): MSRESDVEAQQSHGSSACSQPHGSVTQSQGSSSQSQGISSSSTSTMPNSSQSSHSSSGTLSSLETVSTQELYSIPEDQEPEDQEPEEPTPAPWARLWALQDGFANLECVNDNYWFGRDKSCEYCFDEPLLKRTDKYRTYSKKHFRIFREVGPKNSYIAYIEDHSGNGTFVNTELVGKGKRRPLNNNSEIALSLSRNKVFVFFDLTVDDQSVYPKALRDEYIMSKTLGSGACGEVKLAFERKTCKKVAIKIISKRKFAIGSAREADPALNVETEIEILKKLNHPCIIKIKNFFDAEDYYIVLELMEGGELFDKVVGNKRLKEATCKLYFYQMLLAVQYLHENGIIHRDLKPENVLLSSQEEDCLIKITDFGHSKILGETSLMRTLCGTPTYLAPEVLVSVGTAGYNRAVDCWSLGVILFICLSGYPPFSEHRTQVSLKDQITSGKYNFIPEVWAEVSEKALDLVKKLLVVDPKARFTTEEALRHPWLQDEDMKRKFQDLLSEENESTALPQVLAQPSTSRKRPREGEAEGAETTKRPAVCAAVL

[9] = molecular target: Serine/threonine-protein kinase Chk2 (Homo sapiens) (UniProt O96017); settings: at 1 µM
[10] = molecular target: Death-associated protein kinase 1 (Homo sapiens) (UniProt P53355); settings: at 0.1 µM;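 also: reported figure is the mean inhibition of DAPK1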
Sequence of Death-associated protein kinase 1 (Homo sapiens) (P53355 whole entry, looked up): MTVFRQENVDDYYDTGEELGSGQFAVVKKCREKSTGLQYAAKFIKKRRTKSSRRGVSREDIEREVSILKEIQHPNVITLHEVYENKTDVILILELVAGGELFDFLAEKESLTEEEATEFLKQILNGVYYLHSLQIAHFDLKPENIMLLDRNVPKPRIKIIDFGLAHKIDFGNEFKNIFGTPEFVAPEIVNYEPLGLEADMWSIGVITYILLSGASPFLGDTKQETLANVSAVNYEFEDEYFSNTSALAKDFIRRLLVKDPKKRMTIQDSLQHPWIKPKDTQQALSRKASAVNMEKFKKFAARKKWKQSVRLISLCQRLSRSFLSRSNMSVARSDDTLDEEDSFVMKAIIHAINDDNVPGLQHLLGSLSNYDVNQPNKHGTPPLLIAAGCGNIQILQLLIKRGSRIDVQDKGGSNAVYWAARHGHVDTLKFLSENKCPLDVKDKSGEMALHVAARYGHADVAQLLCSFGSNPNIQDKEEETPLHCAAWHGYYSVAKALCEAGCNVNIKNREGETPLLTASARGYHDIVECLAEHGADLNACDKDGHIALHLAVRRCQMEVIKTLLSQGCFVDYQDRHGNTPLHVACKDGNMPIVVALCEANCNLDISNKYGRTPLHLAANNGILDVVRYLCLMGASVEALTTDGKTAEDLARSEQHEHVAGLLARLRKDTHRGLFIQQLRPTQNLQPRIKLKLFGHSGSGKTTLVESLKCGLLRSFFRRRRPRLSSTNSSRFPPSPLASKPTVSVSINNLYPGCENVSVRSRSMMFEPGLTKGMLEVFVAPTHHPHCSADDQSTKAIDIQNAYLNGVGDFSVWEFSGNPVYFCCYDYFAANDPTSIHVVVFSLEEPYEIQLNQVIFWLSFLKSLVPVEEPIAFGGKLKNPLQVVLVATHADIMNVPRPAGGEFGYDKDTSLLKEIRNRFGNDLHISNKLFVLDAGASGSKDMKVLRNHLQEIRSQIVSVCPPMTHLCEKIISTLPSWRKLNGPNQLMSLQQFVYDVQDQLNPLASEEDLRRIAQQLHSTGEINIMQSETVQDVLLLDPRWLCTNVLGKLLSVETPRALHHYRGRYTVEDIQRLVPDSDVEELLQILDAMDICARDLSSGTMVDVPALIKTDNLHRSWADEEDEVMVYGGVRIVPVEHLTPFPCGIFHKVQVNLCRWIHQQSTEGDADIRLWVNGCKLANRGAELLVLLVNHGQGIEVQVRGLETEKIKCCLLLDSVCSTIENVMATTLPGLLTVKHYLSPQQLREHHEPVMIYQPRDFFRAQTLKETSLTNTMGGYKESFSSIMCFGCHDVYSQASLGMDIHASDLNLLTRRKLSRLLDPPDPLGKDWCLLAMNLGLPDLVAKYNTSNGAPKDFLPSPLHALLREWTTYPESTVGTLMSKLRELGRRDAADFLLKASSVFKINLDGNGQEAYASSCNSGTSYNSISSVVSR

Sequence of Calcium/calmodulin-dependent protein kinase type II subunit delta (Homo sapiens) (Q13557 whole entry): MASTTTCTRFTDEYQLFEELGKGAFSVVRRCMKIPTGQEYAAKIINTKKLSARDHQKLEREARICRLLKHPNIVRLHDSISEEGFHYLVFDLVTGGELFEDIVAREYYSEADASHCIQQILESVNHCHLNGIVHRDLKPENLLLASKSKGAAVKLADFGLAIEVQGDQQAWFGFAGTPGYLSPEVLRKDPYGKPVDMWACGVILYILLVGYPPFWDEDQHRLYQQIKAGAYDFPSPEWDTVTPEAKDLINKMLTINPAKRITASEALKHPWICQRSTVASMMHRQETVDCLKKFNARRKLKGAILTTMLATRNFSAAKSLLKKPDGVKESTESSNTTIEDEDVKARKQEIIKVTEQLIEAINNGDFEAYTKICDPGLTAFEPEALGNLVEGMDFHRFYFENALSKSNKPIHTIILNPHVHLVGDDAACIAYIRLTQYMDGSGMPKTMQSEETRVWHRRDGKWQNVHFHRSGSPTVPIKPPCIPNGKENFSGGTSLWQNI
Sequence of Calcium/calmodulin-dependent protein kinase type II subunit alpha (Homo sapiens) (Q9UQM7 whole entry): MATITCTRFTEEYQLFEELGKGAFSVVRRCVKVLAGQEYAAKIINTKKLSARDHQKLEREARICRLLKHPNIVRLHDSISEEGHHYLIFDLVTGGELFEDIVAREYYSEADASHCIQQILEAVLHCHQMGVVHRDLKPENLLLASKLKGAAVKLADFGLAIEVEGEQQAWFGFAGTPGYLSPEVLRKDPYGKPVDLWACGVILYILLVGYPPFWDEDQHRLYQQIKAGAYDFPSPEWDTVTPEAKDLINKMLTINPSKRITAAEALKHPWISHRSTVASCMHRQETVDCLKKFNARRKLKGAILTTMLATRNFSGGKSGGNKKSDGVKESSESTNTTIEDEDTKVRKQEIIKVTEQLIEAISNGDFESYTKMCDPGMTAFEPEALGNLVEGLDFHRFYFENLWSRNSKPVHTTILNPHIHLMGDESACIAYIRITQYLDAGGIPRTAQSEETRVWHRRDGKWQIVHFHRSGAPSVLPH

Row | SMILES | inhibition [1] [%] | inhibition [2] [%] | inhibition [3] [%] | inhibition [4] [%] | inhibition [5] [%] | inhibition [6] [%] | inhibition [7] [%] | inhibition [8] [%] | inhibition [9] [%] | inhibition [10] [%]
1 | Nc1nccc(C#Cc2cncnc2Nc2ccc(OCc3cccc(F)c3)c(Cl)c2)n1 | 5.08 | 8.4 | 8.79 | -0.4 | 0.61 | 1.22 | 7.61 | 2.66 | 5.77 | 3.9
2 | NS(=O)(=O)c1cccc(Nc2cc(-c3ccc(F)cc3)n[nH]2)c1 | 3.11 | 2.57 | 7.84 | -1.7 | -3.94 | -1.71 | 17.6 | 8.44 | 11.9 | 10.4
3 | COC(=O)c1ccc2c(c1)C(=Cc1cc(Br)c(O)c(Br)c1)C(=O)N2 | 5.83 | 3.29 | 9.61 | -0.49 | 4.64 | 9.68 | 14.6 | 8.72 | 20.6 | 9.92
4 | [O-][S+]1CCN(Cc2ccc(-c3ccc4ncnc(Nc5ccc(OCc6ccccc6)c(Cl)c5)c4c3)o2)CC1 | -1.1 | 0.81 | 1.03 | -1.57 | -1.23 | 3.06 | -0.08 | 1.32 | 2.85 | 1.85
5 | NC(=O)c1sc(-n2cnc3ccccc32)cc1OCc1ccccc1Br | 3.18 | 3.32 | 7.99 | 0.49 | 2.57 | 9.58 | 13.2 | 7.49 | 10.5 | 12.3
6 | COc1ccc(-c2nn3ncccc3c2-c2ccnc(Nc3cccc(C(F)(F)F)c3)n2)cc1 | -0.66 | 1.66 | 0.95 | 1.07 | -0.19 | 1.85 | -3.09 | 2.01 | 1.61 | 4.24
7 | CCn1c(-c2nonc2N)nc2c(C#CC(C)(C)O)nc(OCCNC)cc21 | 3.51 | 3.94 | 7.7 | -0.53 | 2.52 | -0.01 | 1.87 | 3.74 | 6.21 | 1.77
8 | O=C1Nc2ccc(-c3cccnc3)cc2C1=Cc1cc(Br)c(O)c(Br)c1 | 5.84 | 3.26 | 7.6 | 0.54 | -0.48 | 3.16 | 0.96 | 3.4 | 8.93 | 1.41
9 | Cc1ccc2c(-c3ccnc(Nc4ccc5c(c4)OCCO5)n3)c(-c3ccc(C(F)(F)F)cc3)nn2n1 | -1.51 | 0.22 | -0.06 | 2.15 | 0.11 | 1.74 | 0.1 | -0.69 | -0.6 | 2.74
10 | COc1cc(/C=N/Nc2ncnc3c2cnn3C(C)C)ccc1O | 0.99 | 0.75 | 3.93 | 0.62 | -1.97 | 3.18 | 4.84 | 0.04 | 1.88 | 1.63
11 | CCS(=O)(=O)c1ccc(OC)c(Nc2nccc(N(C)c3ccc4c(C)n[nH]c4c3)n2)c1 | -0.61 | 3.29 | 6.46 | -1.76 | -2.8 | 4.57 | 2.19 | 3.81 | 8.77 | 7.35
12 | Cc1ccc2c(-c3ccnc(Nc4cccc(C(F)(F)F)c4)n3)c(-c3ccccc3)nn2n1 | 1.98 | 2.93 | 5.15 | 1.16 | 3.52 | -6.21 | -9.83 | -3.6 | -3.73 | -4.51
13 | Nc1nccc(-c2c(-c3ccc(F)cc3)ncn2CCCN2CCOCC2)n1 | 2.46 | 1.96 | 2.44 | 0.27 | -0.08 | 3.25 | 5.25 | 1.76 | 4.69 | 5.49
14 | NS(=O)(=O)c1ccc(NC=C2C(=O)Nc3ccc4ncsc4c32)cc1 | 13.7 | 7.83 | 30.6 | 0.83 | 6.33 | 14.5 | 48 | 7.15 | 33.2 | 4.96
15 | COc1cc(Nc2nccc(-c3cnn4ncccc34)n2)cc(OC)c1 | 15.2 | 6.12 | 36.4 | 1.42 | -0.26 | -0.97 | 7.68 | 1.81 | 14.1 | 1.9
16 | COc1cccc(-n2ncc3c(N/N=C/c4ccc(C)cc4)ncnc32)c1 | 5.56 | 4.56 | 12.5 | 1.46 | 4.68 | -5.6 | -5.11 | -1.83 | 2.47 | -3.26
17 | Cc1cc(Cl)cc2c1NC(=O)C2=NNc1ccc(S(N)(=O)=O)cc1 | 0.96 | 2.57 | -0.12 | -0.56 | -3.46 | 2.43 | 2.86 | 1.38 | 2.55 | 2.88

Row | SMILES | inhibition [1] [%] | inhibition [2] [%] | inhibition [3] [%] | inhibition [4] [%] | inhibition [5] [%] | inhibition [6] [%] | inhibition [7] [%] | inhibition [8] [%] | inhibition [9] [%] | inhibition [10] [%]
18 | OCc1ccc(-c2nc(-c3ccccn3)c(-c3ccc4c(c3)OCO4)[nH]2)cc1 | 5.43 | 4.96 | 4.65 | 0.02 | -0.32 | 3.36 | 3.17 | 3.25 | 4.36 | 4.31
19 | FC(F)(F)c1ccc(-c2nn3ncccc3c2-c2ccnc(Nc3ccc4c(c3)OCCO4)n2)cc1 | -2.19 | -3.32 | -2.99 | -4.88 | -4.43 | 0.08 | 1.68 | 3.99 | 5.26 | 1.54
20 | COc1cc2ncn(-c3cc(OCc4ccccc4S(C)(=O)=O)c(C#N)s3)c2cc1OC | 29.9 | 18.3 | 62.8 | 1.21 | 1.69 | 5.49 | 23.3 | 10 | 43 | 3.5
21 | c1ccc(Nc2ncc(-c3ccccc3)o2)cc1 | 3.27 | 3.06 | 6.25 | 1.79 | 3.97 | 6.09 | 8.99 | 0.95 | 2.54 | 6.27
22 | NC(=O)c1cccc(Nc2nccc(Nc3cccc(F)c3)n2)c1 | 0.53 | 0.45 | 2.08 | 1.09 | 1.02 | 0.04 | 1.52 | -0.9 | 2.39 | 0.65
23 | CS(=O)(=O)Nc1cccc(-c2ccc3c(NC(=O)C4CC4)n[nH]c3c2)c1 | 2.85 | 3.31 | 3 | 1.21 | 0.65 | 1.78 | 1.91 | 0.51 | 0.84 | 1.43
24 | Cc1nc(-c2ccccc2)n2nc(NCCCN3CCOCC3)ncc12 | 3.41 | 2.22 | 3.36 | 0.88 | 2.05 | 1.78 | 3.88 | 2.24 | 4.72 | 3.5
25 | O=C(Nc1ccc(Oc2ccc3[nH]c(NC(=O)c4ccco4)nc3c2)cc1)Nc1cc(C(F)(F)F)ccc1F | 2.09 | 1.58 | 4.15 | 2.98 | 4.62 | -0.34 | -0.68 | 0.12 | 4.39 | -1.4
26 | COC(=O)Nc1nc2cc(Oc3ccc(NC(=O)Nc4cccc(Br)c4)cc3)ccc2[nH]1 | 2.07 | 1.97 | 3.53 | 1.41 | 2.33 | 2.14 | 2.72 | 1.92 | 2.2 | 2.43
27 | N#Cc1cccc(Nc2nccc(-c3cnn4ncccc34)n2)c1 | 35.4 | 17.8 | 63.4 | -1.28 | -0.33 | 3 | 3.73 | 3.25 | 10.6 | 3.73
28 | Nc1ccc(C#Cc2cncnc2Nc2ccc(OCc3cccc(F)c3)c(Cl)c2)cc1 | -1.06 | 0.73 | 0.72 | 1.79 | -0.16 | 0.65 | 0.62 | 1.8 | 0.63 | 4.63
29 | CN(C)C(=O)O[C@@H]1CN[C@@H](C#Cc2cc3ncnc(Nc4ccc(OCc5cccc(F)c5)c(Cl)c4)c3s2)C1 | 1.65 | 1.47 | 2.72 | 0.93 | 0.99 | -0.23 | 0.16 | 0.47 | 1.66 | 0.93
30 | CC(C)c1ccc2c(c1)NC(=O)/C2=N/Nc1ccc(S(N)(=O)=O)cc1 | 0.01 | -0.56 | 0.81 | -0.87 | 0.54 | -7.82 | 0.1 | 0.32 | 0.01 | -0.88
31 | CCOc1nccc2c1nc(-c1nonc1N)n2CC | 2.47 | 1.48 | 3.36 | -4.15 | -3.33 | 4.09 | 5.94 | 2.06 | 3.78 | 3.66
32 | COc1ccc2ncnc(Nc3ccc(OCc4ccccc4)cc3)c2c1 | 2.13 | 0.77 | 1.93 | 0.01 | 0.04 | 0.93 | 3.17 | 1.65 | 14.2 | 3.34
33 | CN(C)c1cc2c(Nc3ccc4c(cnn4Cc4ccccc4)c3)ncnc2cn1 | 2.41 | 2.28 | 2.7 | 1.84 | 0.37 | 2.49 | 5.16 | 3.91 | 17.9 | 2.91
